Experimental data taken from the supplement of paper PMC7866885, “A novel bicyclic 2,4-diaminopyrimidine inhibitor of Streptococcus suis dihydrofolate reductase” (PeerJ, 2021).
± gives the standard deviation.

Each compound was assayed on Streptococcus suis HE06 (assay: percent growth relative to DMSO control; higher = less growth inhibition). Settings: 10 µM; incubation time 18 h.
Method: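 CLSI broth microdilution: 5x10^4 CFU of Streptococcus suis (strain P1/7 or HE06) incubated with 10 µM Pathogen Box compound in cation-adjusted Mueller Hinton broth, 37 °C, 5% CO2, 18 h. Growth read as OD600 and expressed as percent of the DMSO-treated control (100%); mean ± SD of three independent experiments.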

Row | Compound | percent growth [%]
1 | Oc1c(I)cc(I)c2cccnc12 | 0.688 ± 0.61
2 | FC(F)(F)c1nnc2ccc(Cl)nn12 | 74.8 ± 22
3 | Cc1cc(C)n(-c2ccc(NC(=O)C3CCN(Cc4cnc(C)s4)CC3)cc2)n1 | 95.3 ± 24
4 | O=C(NC1CC1)c1ccc(N2CCC(Cc3ccccc3)CC2)nc1 | 91.7 ± 9.1
5 | CNC(=O)c1nn(C)c2c1C(C)(C)Cc1cnc(Nc3ccc(N4CCN(C)CC4)cc3)nc1-2 | 88.7 ± 21
6 | COc1cccn2c(C(=O)N3CCCCC3)c(C(F)(F)F)nc12 | 111 ± 22
7 | CC(=O)NCC1CN(c2ccc(-c3ccc(CNCc4cn[nH]n4)cc3)c(F)c2)C(=O)O1 (stereo not given) | 0.542 ± 0.94
8 | CC(C(=O)Nc1ccc2oc(-c3ccncc3)nc2c1)c1ccccc1 (stereo not given) | 81.1 ± 11
9 | CN(C)CCNC(=O)N1CCCN(c2ncnc3cc(-c4ccccc4)sc23)CC1 | 92.9 ± 31
10 | Nc1ccc2ncnc(Nc3ccc(OCc4cccc(F)c4)c(Cl)c3)c2c1 | 111 ± 9.4
11 | Nc1ccc(C(=O)Nc2ccc(-c3nc4ccccc4o3)cc2)cc1 | 105 ± 4.4
12 | CC(=O)N1CCc2cc3nc(C)cc(C)c3cc21 | 88.4 ± 9.8
13 | Nc1ncnc2c1ncn2[C@@H]1O[C@H](COS(=O)(=O)NC(=O)c2ccccc2O)[C@@H](O)[C@H]1O | 97.4 ± 8.2
14 | Nc1ncnc2c1ncn2C[C@@H](O)[C@@H](O)C(=O)O | 75.9 ± 17
15 | Brc1c(-c2ccc3c(c2)OCO3)nc2ncccn12 | 95.7 ± 6.9
16 | Cc1nn(C)cc1C(C)Nc1nncc(-c2ccc(C(F)(F)F)cc2)n1 (stereo not given) | 116 ± 20
17 | NC(=O)c1cc(Br)ccc1OCCOc1ccccc1 | 85.2 ± 9.9
18 | c1ccc2c(c1)CN(CC1CC1)CC1(CCN(Cc3c[nH]c4cnccc34)CC1)O2 | 85.1 ± 15
19 | O=C(Nc1nnc(-c2ccc(Cl)cc2)o1)c1cccc(C(F)(F)F)c1 | 0
20 | CCn1cnc2c(Nc3cc(F)cc(F)c3)nc(C#N)nc21 | 116 ± 30
